In the library only some 3.2% were active in any assay of this set; here they are far more common.
Mcl1-Noxa inh: Mcl-1/Noxa interaction inhibition; Q07820; TR-FRET Mcl-1/Noxa peptide binding, 2 h; inhibition, % at 21.7 µM; 220,000 tested, 1.5% active;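 active means compounds that cut the protein-peptide binding signal by more than 50% relative to plate controls in a single-dose test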;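 further: His-tagged Mcl-1 with rhodamine Noxa BH3 peptide and terbium anti-His antibody; 0% = Mcl-1 plus Noxa peptide wells and 100% = peptide-only wells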
Target sequence (Q07820 whole entry, looked up): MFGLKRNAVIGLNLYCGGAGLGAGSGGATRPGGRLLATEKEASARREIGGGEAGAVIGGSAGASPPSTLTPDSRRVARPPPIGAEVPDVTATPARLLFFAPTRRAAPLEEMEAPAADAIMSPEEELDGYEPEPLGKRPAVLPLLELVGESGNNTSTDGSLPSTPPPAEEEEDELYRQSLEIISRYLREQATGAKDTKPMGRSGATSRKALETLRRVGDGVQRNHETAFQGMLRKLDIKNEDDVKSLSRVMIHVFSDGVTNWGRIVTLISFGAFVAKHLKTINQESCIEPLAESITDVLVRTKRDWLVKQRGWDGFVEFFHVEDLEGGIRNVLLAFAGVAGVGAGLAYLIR
14-3-3 Bad inh: disrupts binding of bovine 14-3-3 zeta to phospho-Bad peptide; P63103; TR-FRET 14-3-3zeta/Dy647-pBad peptide displacement, 1 h; AID 781; 220,000 tested, 0.71% active; inhibition, % at 21.7 µM;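 active means inhibition above about 70%, limit read from the data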;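 further: 0% = full 14-3-3 plus peptide FRET controls and 100% = background without 14-3-3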
Target sequence (P63103 whole entry, looked up): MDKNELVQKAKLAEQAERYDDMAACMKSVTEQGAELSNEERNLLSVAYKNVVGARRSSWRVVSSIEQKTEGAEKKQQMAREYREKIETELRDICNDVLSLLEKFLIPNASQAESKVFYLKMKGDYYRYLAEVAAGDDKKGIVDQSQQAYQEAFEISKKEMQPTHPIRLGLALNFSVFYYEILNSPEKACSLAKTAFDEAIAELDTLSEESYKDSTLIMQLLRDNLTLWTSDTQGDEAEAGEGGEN
Mcl-1 Bim block: disrupts Bim peptide binding to human Mcl-1. Q07820. Bead-based flow cytometry, Bim peptide-Mcl-1 binding. inhibition, % at 10 µM. 190,000 tested, 0.1% active. AID 1009; in the data active means inhibition above about 40%;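 further: 0% = no compound tracer wells and 100% = peptide blocker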
Mcl1-Bid inh: disrupts binding of human Mcl-1 to Bid peptide | Q07820 | TR-FRET Mcl-1/Bid-Dy647 peptide binding, 1536-well | inhibition, % at 21.7 µM | 220,000 tested, 0.97% active | AID 1021;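 active means compounds that cut the binding signal by more than half at the single screening dose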;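 further: His-tagged Mcl-1 with europium anti-His antibody binding Bid BH3 peptide; 0% = Mcl-1 plus peptide wells and 100% = peptide-only wells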
NCF1 inh: inhibitors of human p47phox binding; P14598; p47phox/p22phox peptide binding, fluorescence polarization, 2 h; inhibition, % at 24.7 µM; 220,000 tested, 0.53% active; AID 1274;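 active means inhibition above about 30%, limit read from the data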;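 further: 0% = p47phox with labelled peptide and 100% = labelled peptide alone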
* = called active by the depositor; x = no result given; + = active, no number; [ ] = another dose, or the depositor's remark.

SMILES	Mcl1-Noxa inh	14-3-3 Bad inh	Mcl-1 Bim block	Mcl1-Bid inh	NCF1 inh
O=C(O)c1cccc(NC(=S)N/N=C/c2ccccc2OCc2cccc(Br)c2)c1	56*	24	-3	-38	-38
CC(C)n1c(=O)[nH][nH]c1=S	37	-2	x	-9	43*
Cc1cc(C)c(NC(=O)COC(=O)c2cccc3c2C(=O)c2ccccc2C3=O)c(C)c1	4	-7	4	-3	-13
O=C(c1cccs1)N1CCc2c([nH]c3ccccc23)C1c1ccc(Cl)cc1 (centres undefined)	-6	-5	-1	-8	31*
Fc1ccc(CNC(=S)Nc2ccccc2Cl)cc1	10	-4	0	-8	-5
O=C(c1cccc(C(F)(F)F)c1)C1CCCN(C(=O)CCCN2CCCC2=O)C1 (centres undefined)	-1	-6	1	-7	-11
COc1cc(OC)c(C2CC(=O)N3CN(c4ccccc4C)CSC3=C2C#N)cc1OC (centres undefined)	7	-12	-4	-35	47*
O=C(CCS(=O)(=O)CCN1CCOCC1)NCNC(=O)CCS(=O)(=O)CCN1CCOCC1	-5	-12	-3	-18	-8
O=c1[nH]ncc(N2CCN(Cc3ccccc3)CC2)c1Cl	3	-13	-3	2	6
COC(=O)c1ccc(CNC(=O)c2ccc(COc3ccccc3)cc2)cc1	18	10	-5	-6	-5
S=c1[nH]nc(CCCc2n[nH]c(=S)o2)o1	7	-3	x	-58	-14
O=C(O)c1cc(S(=O)(=O)Nc2ccc(N3CCCCC3)cc2)ccc1Cl	46	-14	2	-48	-12
O=C(CSc1ncnc2c1oc1ccccc12)Nc1nc2ccccc2s1	-16	6	5	9	-27
Cc1c(Cl)cnc(NC(=O)COC(=O)c2ccc([N+](=O)[O-])s2)c1Cl	94*	3	-4	7	22
O=C(Nc1nccs1)c1cccc(N2C(=O)c3cccc4c([N+](=O)[O-])ccc(c34)C2=O)c1	93*	77*[fluorescence artefact?]	0	101*	19
CN(C)c1ccc(C(CC(=O)O)NC(=O)c2ccc(Cl)cc2)cc1 (centres undefined)	52*	x	2	-91	2
O=C(Nc1nccs1)c1cc(-c2ccccc2)nc2ccccc12	20	26	-9	18	-16
COc1ccccc1OCC(=O)Nc1ccc(N2CCCCC2)cc1	36	6	-3	-27	-6
COc1cccc(/C=N/NC(=O)c2cc3c(OC)cccc3[nH]2)c1O	59*	-4	-4	-36	-7
CCOC(=O)N1CCC(NC(=O)c2ccc3nc4ccccc4c(=O)n3c2)CC1	1	-8	10	9	39*
C/C(=N\NC(=O)c1[nH]c2c([N+](=O)[O-])cc(C)cc2c1-c1ccccc1)c1cccnc1	8	25	-3	29	35*
COc1cc(/C=C2\SC(=O)N(c3cccc(Cl)c3)C2=O)cc([N+](=O)[O-])c1O	66*	92*	3	73*	-9
Cc1cc(/C=C2/C(=O)NN(c3ccccc3)C2=O)c(C)n1-c1cccc(O)c1	87*	-10	-7	-20	2
CCOc1ccccc1C(=O)NCc1ccc2c(c1)OCO2	-9	3	-2	0	12
N#CC(C#N)=C1C=C2C=C(N3CCOCC3)CCC2CC1 (centres undefined)	-55	-6	-7	-37	65*
SMILES	Mcl1-Noxa inh	14-3-3 Bad inh	Mcl-1 Bim block	Mcl1-Bid inh	NCF1 inh
COc1cc(/C=N/NC(=O)C2c3ccccc3Oc3ccccc32)ccc1O	79*	33	13	10	-19
O=C(O)c1cc(-c2ccco2)nn1-c1cccc(Cl)c1	69*	67	-4	1	-17
COCCNC(=S)Nc1cc(OC)c(OC)cc1C#N	24	0	19	-15	-3
O=C(Nc1nccs1)c1ccc(COc2ccc(F)cc2)o1	56*	-6	24	-7	-1
CCOc1cc(N2CCOCC2)c(OCC)cc1NC(=O)CCC1CCCC1	14	-4	-4	-68	-7
CCOC(=O)CCc1c(C)n[nH]c1C	8	-10	-4	-4	-3
CC(C)c1nc2sc3c(=O)[nH]c(=S)[nH]c3c2c2c1CCCC2	57*	0	x	-172	-12
COc1cccc(C(=O)N2CCN(Cc3ccccc3C(F)(F)F)CC2)c1	30	74*	-1	62*	-7
CCC(CC)C(=O)Oc1c(Sc2ccccc2[N+](=O)[O-])c(C)nn1C(C)(C)C	-7	1	-3	91*	-5
O=C(COC(=O)Cc1ccc(Cl)cc1)Nc1c(F)cccc1F	-5	-3	0	4	-4
CN(C)CCN(C(=O)c1ccccc1Cl)c1nc2c(Cl)cccc2s1	-7	-3	-4	57*	0
COc1ccc(C(=O)CCC(=O)Nc2cccc(Cl)c2)cc1	7	5	-1	10	-9
COc1ccc(CCNc2nc(=S)[nH]c3cc(OC)c(OC)cc23)cc1OC	80*	-14	27	-23	-8
CCN(c1ccc(NS(=O)(=O)c2cc(Cl)ccc2Cl)cc1)C(C)C	48	7	-2	-58	-4
COc1ccc2[nH]c3c(=O)n(Cc4ccc(C(=O)N5CCC(C(N)=O)CC5)cc4)c(=S)[nH]c3c2c1	61*	-9	0	-156	-87
Cc1ccc(NC(=O)Cc2cc(C(=O)O)c3ccccc3n2)c(C)c1	19	-5	1	-22	-21
CCc1nc2c(c(=O)c3ccccc3n2C)c(=O)n1CCc1ccc(OC)cc1	19	88*	-6	-2	5
O=C(CSc1nnc(COc2cccc3cccnc23)o1)N1CCc2ccccc21	-5	1	0	84*	10
Cc1ccc(-n2c(-c3ccccc3)c[n+]3c2CCC3)cc1	51*	-6	-1	-11	-1
Cc1nn2c(-c3ccncc3)ccnc2c1Br	-3	-2	0	-14	-7
Cc1nnc2ccc(-c3ccc(NC(=O)Cc4cccs4)cc3)nn12	68*	1	x	-62	-4
COc1ccc(C(=O)NNC(=O)CN2CCC(n3nnc4cc(C(F)(F)F)ccc43)CC2)cc1	52*	-6	-2	0	5
COC(=O)c1ccc(COc2ccccc2/C=N/Nc2cccc(C(=O)O)c2)cc1	11	-5	-1	-45	-13
O=C(c1ccccc1)N1CCN(c2ccc([N+](=O)[O-])cc2-n2cccc2)CC1	-4	1	x	-24	-10
COc1ccccc1NC(=O)CCC(=O)OCc1ccc(Cl)cc1	7	-2	0	2	-2
CCCCNC(=O)c1ccc(Cn2c(=S)[nH]c3c([nH]c4ccc(OC)cc43)c2=O)cc1	44	12	-14	-23	20
N#CC1=C(S)N(c2ccccc2)C(c2ccc(-c3cc(Cl)ccc3Cl)o2)NC1=O (centres undefined)	76*	-11	-4	-32	-44
CC(C)c1nc2sc3c(=O)[nH]c(=S)[nH]c3c2c2c1CCC2	81*	7	0	11	-13
CCOC(=O)c1c(C)oc2c1c1c(c3ccccc32)OCN(CCCC(=O)O)C1	53*	-9	x	-21	-3
